Measured values published in the supplement of paper PMC11732987, “Enantioselective OTUD7B fragment discovery through chemoproteomics screening and high-throughput optimisation” (Communications Chemistry, 2025).

Legend:
Assay in all cases: log2 ratio of Biotin-Ahx-Ub-VS probe labelling (fragment/DMSO); higher = less target engagement (more negative = stronger competition), active = hit call of the paper (q ≤ 0.05, log2 ratio ≤ -1)
Conditions in all cases: compound concentration: 200 uM; treatment time: 3 h
[1] = biological target: T1, USP19 (UniProt O94966)
T1 sequence (whole entry): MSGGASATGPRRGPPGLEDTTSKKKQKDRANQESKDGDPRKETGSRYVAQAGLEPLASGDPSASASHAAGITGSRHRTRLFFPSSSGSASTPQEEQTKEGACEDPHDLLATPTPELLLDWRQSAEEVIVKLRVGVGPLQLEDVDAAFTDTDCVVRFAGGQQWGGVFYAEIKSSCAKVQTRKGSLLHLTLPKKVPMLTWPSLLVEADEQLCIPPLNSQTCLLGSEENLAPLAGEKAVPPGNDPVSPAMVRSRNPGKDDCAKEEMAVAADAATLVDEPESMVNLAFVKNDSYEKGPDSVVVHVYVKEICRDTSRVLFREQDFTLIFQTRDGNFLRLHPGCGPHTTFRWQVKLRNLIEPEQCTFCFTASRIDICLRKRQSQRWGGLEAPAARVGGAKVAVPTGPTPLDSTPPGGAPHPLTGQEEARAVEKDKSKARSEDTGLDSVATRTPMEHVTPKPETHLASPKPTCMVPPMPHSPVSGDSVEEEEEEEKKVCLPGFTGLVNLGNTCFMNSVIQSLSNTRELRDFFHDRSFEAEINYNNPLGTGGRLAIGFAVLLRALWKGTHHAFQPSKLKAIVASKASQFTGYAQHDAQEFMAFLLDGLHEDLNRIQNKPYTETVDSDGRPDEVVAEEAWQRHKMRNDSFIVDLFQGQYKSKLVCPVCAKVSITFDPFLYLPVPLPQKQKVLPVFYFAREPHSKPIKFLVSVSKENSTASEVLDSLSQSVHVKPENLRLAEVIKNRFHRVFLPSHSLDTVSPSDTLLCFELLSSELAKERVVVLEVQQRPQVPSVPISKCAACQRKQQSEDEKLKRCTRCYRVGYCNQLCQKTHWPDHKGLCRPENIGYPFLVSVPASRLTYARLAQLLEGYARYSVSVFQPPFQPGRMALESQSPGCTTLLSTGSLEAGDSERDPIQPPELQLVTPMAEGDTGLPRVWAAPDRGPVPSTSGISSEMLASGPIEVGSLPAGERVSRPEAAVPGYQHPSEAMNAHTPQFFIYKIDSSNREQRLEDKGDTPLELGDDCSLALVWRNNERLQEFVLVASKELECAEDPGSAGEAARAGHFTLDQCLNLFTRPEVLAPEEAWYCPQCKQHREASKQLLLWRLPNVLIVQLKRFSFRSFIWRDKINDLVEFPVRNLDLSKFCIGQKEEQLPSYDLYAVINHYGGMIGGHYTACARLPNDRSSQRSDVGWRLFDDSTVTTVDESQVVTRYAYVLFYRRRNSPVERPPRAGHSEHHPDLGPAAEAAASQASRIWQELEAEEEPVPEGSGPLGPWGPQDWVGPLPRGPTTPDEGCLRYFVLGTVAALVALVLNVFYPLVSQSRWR
Procedure, shortened: (§1)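 HEK293T lysate in Tris/CHAPS/IGEPAL buffer with protease inhibitors (495 µg per sample) was given fragment at 200 µM or vehicle for 3 h, in triplicate. It then received Biotin-Ahx-Ub-VS at 0.5 µM final for 1 h. Labelled DUBs were NeutrAvidin-enriched, digested with LysC and trypsin, and run by diaPASEF LC-MS/MS. Values are average log2 fragment/vehicle ratios by unpaired t-test on global-median-normalised Spectronaut quantities of proteins with ≥2 unique peptides.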

[2] = biological target: T2, USP22 (UniProt Q9UPT9)
T2 sequence (whole entry): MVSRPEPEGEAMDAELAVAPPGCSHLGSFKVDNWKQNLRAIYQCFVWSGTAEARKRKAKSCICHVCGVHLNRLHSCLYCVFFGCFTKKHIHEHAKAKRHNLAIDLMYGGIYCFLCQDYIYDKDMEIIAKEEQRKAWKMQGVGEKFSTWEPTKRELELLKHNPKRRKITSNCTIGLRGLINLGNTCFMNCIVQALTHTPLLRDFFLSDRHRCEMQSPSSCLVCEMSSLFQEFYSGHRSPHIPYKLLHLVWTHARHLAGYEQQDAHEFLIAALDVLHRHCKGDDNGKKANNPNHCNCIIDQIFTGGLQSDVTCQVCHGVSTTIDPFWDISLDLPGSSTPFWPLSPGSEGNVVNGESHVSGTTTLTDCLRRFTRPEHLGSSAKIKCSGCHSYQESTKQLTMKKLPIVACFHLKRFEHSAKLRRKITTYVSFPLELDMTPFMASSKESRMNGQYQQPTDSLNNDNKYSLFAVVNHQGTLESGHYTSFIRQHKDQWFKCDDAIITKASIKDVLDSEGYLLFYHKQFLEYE
Procedure, shortened: as §1

[3] = biological target: USP24 (UniProt Q9UPU5)
Chain of USP24 (Q9UPU5 whole entry): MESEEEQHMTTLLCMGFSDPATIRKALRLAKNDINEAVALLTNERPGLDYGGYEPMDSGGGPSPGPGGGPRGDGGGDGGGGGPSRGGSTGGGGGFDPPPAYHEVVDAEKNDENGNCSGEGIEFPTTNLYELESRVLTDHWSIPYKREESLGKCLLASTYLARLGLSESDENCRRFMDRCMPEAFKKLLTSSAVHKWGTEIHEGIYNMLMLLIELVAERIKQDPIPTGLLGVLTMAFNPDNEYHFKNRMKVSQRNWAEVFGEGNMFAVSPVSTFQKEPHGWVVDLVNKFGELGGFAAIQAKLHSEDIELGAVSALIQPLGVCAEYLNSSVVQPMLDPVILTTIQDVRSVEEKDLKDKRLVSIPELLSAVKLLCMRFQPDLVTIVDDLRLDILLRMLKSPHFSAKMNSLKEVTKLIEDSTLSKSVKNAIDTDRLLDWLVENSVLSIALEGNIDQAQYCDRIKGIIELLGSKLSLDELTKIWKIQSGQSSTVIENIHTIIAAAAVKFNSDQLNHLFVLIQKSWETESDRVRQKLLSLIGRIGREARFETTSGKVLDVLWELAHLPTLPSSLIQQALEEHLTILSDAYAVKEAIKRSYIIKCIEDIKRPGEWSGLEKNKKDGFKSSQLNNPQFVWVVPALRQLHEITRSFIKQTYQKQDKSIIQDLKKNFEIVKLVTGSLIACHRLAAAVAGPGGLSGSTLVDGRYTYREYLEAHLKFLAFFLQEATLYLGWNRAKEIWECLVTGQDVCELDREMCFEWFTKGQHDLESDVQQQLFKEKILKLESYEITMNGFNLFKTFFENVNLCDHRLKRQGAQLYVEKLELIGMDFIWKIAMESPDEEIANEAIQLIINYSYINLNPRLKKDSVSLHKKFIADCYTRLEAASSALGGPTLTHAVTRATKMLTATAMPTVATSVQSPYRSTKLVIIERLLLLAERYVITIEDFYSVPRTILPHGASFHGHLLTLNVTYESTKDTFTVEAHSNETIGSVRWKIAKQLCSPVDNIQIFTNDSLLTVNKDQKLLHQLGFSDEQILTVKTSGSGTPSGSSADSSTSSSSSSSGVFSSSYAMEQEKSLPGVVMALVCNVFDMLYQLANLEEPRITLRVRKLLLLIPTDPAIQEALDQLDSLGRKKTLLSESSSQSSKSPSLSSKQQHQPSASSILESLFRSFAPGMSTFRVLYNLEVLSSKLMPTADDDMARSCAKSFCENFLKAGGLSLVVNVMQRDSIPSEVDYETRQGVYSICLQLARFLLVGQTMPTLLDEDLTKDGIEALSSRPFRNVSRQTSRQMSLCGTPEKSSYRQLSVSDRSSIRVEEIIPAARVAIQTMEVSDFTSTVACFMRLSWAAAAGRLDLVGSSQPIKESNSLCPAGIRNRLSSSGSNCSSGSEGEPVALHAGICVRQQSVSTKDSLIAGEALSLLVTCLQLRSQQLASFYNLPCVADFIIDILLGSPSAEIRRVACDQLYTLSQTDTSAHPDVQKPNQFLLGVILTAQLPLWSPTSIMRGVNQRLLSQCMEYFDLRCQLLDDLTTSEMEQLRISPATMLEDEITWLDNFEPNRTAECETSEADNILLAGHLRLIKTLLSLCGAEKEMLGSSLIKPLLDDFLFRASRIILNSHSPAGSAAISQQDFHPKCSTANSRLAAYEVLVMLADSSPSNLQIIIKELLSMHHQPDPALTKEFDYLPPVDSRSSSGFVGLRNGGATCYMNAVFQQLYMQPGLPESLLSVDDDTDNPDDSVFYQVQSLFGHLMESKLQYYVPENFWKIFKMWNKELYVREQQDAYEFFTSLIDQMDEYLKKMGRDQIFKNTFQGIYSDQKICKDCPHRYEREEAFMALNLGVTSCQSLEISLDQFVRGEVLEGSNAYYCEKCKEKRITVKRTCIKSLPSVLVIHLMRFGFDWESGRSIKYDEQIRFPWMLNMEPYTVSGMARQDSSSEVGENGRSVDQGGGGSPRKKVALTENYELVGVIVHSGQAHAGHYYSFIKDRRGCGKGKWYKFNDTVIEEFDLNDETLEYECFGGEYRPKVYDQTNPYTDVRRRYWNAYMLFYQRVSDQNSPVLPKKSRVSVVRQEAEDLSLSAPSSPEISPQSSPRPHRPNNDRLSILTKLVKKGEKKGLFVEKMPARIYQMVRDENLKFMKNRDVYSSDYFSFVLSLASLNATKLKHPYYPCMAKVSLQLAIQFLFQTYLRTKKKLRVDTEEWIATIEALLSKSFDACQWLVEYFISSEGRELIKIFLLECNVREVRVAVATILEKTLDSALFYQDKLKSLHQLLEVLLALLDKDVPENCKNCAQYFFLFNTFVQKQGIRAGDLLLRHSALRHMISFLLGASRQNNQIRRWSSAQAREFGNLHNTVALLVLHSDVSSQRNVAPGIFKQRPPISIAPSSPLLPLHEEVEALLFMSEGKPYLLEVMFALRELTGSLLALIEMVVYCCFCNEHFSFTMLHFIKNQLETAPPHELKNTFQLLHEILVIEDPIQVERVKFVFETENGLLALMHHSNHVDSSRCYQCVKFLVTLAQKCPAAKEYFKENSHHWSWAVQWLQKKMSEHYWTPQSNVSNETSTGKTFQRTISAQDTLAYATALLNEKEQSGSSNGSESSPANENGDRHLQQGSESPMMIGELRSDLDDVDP
Procedure, shortened: as §1

[4] = biological target: T3, USP25 (UniProt Q9UHP3)
T3 sequence (whole entry): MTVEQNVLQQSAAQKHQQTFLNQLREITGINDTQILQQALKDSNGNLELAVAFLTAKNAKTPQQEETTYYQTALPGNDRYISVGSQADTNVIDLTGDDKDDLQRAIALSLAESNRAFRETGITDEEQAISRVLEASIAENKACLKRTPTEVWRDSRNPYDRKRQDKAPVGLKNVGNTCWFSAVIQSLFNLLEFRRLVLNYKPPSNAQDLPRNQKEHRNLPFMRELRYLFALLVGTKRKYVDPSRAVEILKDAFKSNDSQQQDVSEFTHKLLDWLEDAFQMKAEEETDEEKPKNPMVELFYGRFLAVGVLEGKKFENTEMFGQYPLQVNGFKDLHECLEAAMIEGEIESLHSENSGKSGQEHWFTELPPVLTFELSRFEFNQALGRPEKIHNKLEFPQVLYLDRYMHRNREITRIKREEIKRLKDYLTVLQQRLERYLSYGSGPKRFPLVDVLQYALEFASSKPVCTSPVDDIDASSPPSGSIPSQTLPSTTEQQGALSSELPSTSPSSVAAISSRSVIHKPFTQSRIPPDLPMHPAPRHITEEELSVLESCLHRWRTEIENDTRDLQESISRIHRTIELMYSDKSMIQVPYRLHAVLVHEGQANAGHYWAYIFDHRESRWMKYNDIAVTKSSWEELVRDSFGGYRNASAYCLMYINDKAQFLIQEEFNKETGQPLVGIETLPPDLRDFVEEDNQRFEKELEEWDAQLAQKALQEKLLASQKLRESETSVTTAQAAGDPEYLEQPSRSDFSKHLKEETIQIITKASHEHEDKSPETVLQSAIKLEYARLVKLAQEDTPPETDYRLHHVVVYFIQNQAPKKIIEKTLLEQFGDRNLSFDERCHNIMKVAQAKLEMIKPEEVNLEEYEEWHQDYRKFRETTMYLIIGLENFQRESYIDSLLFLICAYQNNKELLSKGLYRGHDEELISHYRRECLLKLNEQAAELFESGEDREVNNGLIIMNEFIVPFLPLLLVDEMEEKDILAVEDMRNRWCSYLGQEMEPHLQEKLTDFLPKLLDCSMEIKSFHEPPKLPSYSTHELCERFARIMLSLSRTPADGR
Procedure, shortened: as §1

[5] = biological target: T4, USP28 (UniProt Q96RU2)
T4 sequence (whole entry): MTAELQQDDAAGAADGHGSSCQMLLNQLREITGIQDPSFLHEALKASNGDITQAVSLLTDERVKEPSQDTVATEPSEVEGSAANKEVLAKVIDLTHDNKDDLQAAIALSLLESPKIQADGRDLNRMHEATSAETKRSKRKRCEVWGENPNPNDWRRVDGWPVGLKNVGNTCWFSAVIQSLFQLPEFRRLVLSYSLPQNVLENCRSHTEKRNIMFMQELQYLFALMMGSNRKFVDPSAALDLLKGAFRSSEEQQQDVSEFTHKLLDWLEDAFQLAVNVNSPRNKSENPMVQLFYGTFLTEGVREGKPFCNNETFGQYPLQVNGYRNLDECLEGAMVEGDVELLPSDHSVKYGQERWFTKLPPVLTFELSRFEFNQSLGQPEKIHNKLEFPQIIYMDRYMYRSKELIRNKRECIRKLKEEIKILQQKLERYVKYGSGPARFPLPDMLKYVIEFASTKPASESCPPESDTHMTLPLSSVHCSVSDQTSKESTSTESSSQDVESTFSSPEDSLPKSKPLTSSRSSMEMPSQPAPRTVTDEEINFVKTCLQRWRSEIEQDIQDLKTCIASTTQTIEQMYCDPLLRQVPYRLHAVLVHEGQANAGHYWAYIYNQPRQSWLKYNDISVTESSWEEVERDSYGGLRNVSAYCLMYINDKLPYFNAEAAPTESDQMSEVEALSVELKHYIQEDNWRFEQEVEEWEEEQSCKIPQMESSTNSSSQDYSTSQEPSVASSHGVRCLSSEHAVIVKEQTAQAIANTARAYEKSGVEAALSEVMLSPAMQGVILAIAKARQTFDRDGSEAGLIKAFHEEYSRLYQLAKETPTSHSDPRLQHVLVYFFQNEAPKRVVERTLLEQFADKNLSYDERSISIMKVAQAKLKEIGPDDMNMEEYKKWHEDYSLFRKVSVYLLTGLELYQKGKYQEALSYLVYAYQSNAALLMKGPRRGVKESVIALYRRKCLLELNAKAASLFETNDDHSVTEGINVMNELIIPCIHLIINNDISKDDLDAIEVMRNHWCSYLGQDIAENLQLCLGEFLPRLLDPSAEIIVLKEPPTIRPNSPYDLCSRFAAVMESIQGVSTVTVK
Procedure, shortened: as §1

Measured: log2 ratio of Biotin-Ahx-Ub-VS probe labelling

Cl.O=C(CCl)N1CCn2cncc2C1
inactive: [1] -0.443 | [2] -0.0616 | [3] -0.129 | [4] -0.134 | [5] -0.354
